Source: PubChem BioAssay (Sanford-Burnham Center for Chemical Genomics)
Cardio protect – cardioprotection against H2O2-induced cell death, primary screen, uHTS, H9c2 cells, ATPLite luminescence. H9c2 cardiomyocytes, H2O2 injury protection, 2 h. protection from H2O2 cell death, % at 20 µM. 360,000 compounds, 0.63% hits. AID 588492, 2011;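 active = compounds giving at least 50% protection of heart cells from peroxide-induced death in the single-dose screen, raw or plate-pattern-corrected value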;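 note: 0% = DMSO wells with peroxide and 100% = DMSO wells without peroxide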
FAS-TE inh – FAS thioesterase domain inhibitors, primary screen, biochemical, fluorescence intensity, uHTS. Fatty acid synthase (Homo sapiens), P49327. recombinant FAS-TE, OMFH fluorogenic substrate, fluorescence endpoint. inhibition, % at 15 µM. 360,000 compounds, 0.67% hits. AID 602261, 2012;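 active = compounds whose normalised, plate-corrected inhibition of enzyme fluorescence in the single-dose primary screen is 50% or more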;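 note: 0% = DMSO with enzyme and 100% = substrate without enzyme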
CRFR2-BP antag – antagonists of CRF-BP/CRF-R2 complex, primary screen, cell-based, HEK293, calcium dye fluorescence, uHTS; inhibition, % at 11.8 µM; CRF-induced calcium fluorescence; 350,000 compounds, 0.59% hits;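 active = inhibition of the ligand-induced calcium signal above about 50% at the single tested concentration, limit read from the data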
aDG glyco up – activators of alpha-DG glycosylation, primary screen, uHTS, Pro5-aDG cells, AlphaScreen. alpha-DG glycosylation AlphaScreen (IIH6); 0% Pro5, 100% B10-LARGE cell signal. activation, % at 10 µM. 360,000 compounds, 0.22% hits. AID 624168, 2012;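 active = activation of at least 8% versus controls, or a plate z-score of at least 8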;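 note: Pro5 are CHO cells carrying HIG-tagged alpha-DG that lacks glycosylation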
CRFR2-BP ag – agonists of CRF-BP/CRF-R2 complex, primary screen, cell-based, HEK293, calcium dye fluorescence, uHTS | calcium dye fluorescence (FLIPR); percent of saturating CRF peptide response | activation, % at 13.2 µM | 350,000 compounds, 0.46% hits | AID 588473, 2011;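 active = activation of at least 50%, plus an integration ratio under a set limit after plate pattern correction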;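 note: plate controls were neutral control wells without compound for no effect and CRF at EC100 for full effect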
PfG6PD inh – PfG6PD enzyme inhibitors, primary screen, biochemical, fluorescence intensity, uHTS. glucose-6-phosphate dehydrogenase-6-phosphogluconolactonase (Plasmodium falciparum 3D7). PfGluPho enzyme, NADPH resazurin-diaphorase fluorescence. inhibition, % at 20 µM. 350,000 compounds, 0.78% hits. AID 504690, 2011;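 active = inhibition reaching at least a set limit at 20 µM in the primary screen, cut at about 59% in these data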;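 note: 0% = DMSO wells with substrate and 100% = DMSO wells lacking glucose-6-phosphate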
FAS-TE conf – FAS thioesterase domain inhibitors, confirmation, biochemical, fluorescence intensity, single concentration; recombinant FAS-TE, OMFH fluorogenic substrate; shares compounds with FAS-TE inh; inhibition, % at 15 µM; 2,300 compounds, 45% hits;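 active = compounds inhibiting the enzyme by at least 50% at 15 µM in any one of the replicates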;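 note: 0% = enzyme with DMSO only and 100% = wells lacking enzyme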
Numbers without * were called inactive. Only some compounds are listed: those with a hit (about 3.2% of all), similar ones and a draw of the others.

How did Cn1ncc2c(Nc3ccc(Br)cc3)nc(Nc3ccc(Br)cc3)nc21 do in these assays?
Cardio protect: -3.5; FAS-TE inh: 50.2*; CRFR2-BP antag: -23.7; aDG glyco up: 1.1; CRFR2-BP ag: 1.2; PfG6PD inh: 31.6; FAS-TE conf: 32.1

What do the screens show for `Cc1ccc(Cc2c(-c3ccc(C#N)cc3)nc3ccc(Br)cn23)cc1`?
Cardio protect: -1.7; FAS-TE inh: 18.5; CRFR2-BP antag: 6.6; aDG glyco up: 0.5; CRFR2-BP ag: -1.1; PfG6PD inh: 14.6

What do the screens show for `Cc1[nH][nH]c(=O)c1N=Nc1ccccc1Cl`?
Cardio protect: -14.9; FAS-TE inh: 1.4; CRFR2-BP antag: 0.3; aDG glyco up: -0.2; CRFR2-BP ag: -4.3; PfG6PD inh: -14.9

Results for O=C(CC1CS(=O)(=O)CC1CC(=O)Nc1ccc2c(c1)OCCO2)Nc1ccc2c(c1)OCCO2 (stereo unspecified) ?
Cardio protect: -3.1; FAS-TE inh: -12.9; CRFR2-BP antag: -4.5; aDG glyco up: -0.2; CRFR2-BP ag: -0.3; PfG6PD inh: 9.9

What do the screens show for `O=C(c1ccccc1)N(C(=O)c1ccccc1)c1ncnc2c1C(c1ccccc1)c1c(ccc3ccccc13)O2` (stereo unspecified)?
Cardio protect: 8.9; FAS-TE inh: 62.2*; CRFR2-BP antag: -3.2; aDG glyco up: 0.6; CRFR2-BP ag: 3.8; PfG6PD inh: -4.2; FAS-TE conf: 9.4

Results for CCC(C)C(NC(=O)OCc1ccccc1)C(=O)NC(Cc1ccc(O)cc1)C(=O)OC (stereo unspecified) ?
Cardio protect: 1.4; FAS-TE inh: 0.3; CRFR2-BP antag: -12.6; aDG glyco up: -0.1; CRFR2-BP ag: 17.4; PfG6PD inh: -7.3

Results for O=C(COC(=O)c1cc([N+](=O)[O-])ccc1N1CCOCC1)NCc1ccc(F)cc1 ?
Cardio protect: 5.2; FAS-TE inh: 88.1*; CRFR2-BP antag: 2.6; aDG glyco up: -0.2; CRFR2-BP ag: -5.4; PfG6PD inh: 8.8; FAS-TE conf: 80.9*

Results for CCOC1=C2[C@H](c3ccc(CC)cc3)N(S(=O)(=O)c3ccc(C)cc3)C[C@H]2C(C#N)(C#N)C(C#N)(C#N)C1 ?
Cardio protect: 11.7; FAS-TE inh: 80.1*; aDG glyco up: 0.0; FAS-TE conf: 11.2

What do the screens show for `COc1ccc(Cn2nnc3c(=O)[nH]c(C(=O)NCCc4ccc(F)cc4)nc32)cc1OC`?
Cardio protect: -1.6; FAS-TE inh: -5.7; CRFR2-BP antag: -7.0; aDG glyco up: -0.1; CRFR2-BP ag: 1.1; PfG6PD inh: -3.3

Results for O=C(CCNC(=O)c1ccc([N+](=O)[O-])cc1)NC1CCCCCC1 ?
Cardio protect: -3.1; FAS-TE inh: 63.4*; CRFR2-BP antag: 7.2; aDG glyco up: 0.0; CRFR2-BP ag: -1.6; PfG6PD inh: 1.9; FAS-TE conf: 69.8*

How did CC(C)c1ccc(C(=O)N2CCCCC2c2cc(C(=O)NCc3cccnc3)no2)cc1 (stereo unspecified) do in these assays?
Cardio protect: 2.1; FAS-TE inh: -3.2; aDG glyco up: -0.1

Results for COC(=O)CNc1c(-c2ccccc2)nc2ccc(Br)cn12 ?
Cardio protect: -7.4; FAS-TE inh: 3.5; CRFR2-BP antag: -13.0; aDG glyco up: -0.1; CRFR2-BP ag: -1.1; PfG6PD inh: 47.7

How did O=C(Nc1ccc(Cc2ccncc2)cc1)c1ccc(Cl)c([N+](=O)[O-])c1 do in these assays?
Cardio protect: -18.3; FAS-TE inh: 55.7*; CRFR2-BP antag: 31.4; aDG glyco up: 1.9; CRFR2-BP ag: 0.5; PfG6PD inh: 13.4; FAS-TE conf: 62.5*

Results for CC#CCN1c2ccccc2[C@]23C[C@@H](C(=O)OC)N(C(=O)NCCBr)C2=NC(C(=O)OC)=C(C(=O)OC)[C@H]13 ?
Cardio protect: -2.1; FAS-TE inh: 64.3*; CRFR2-BP antag: 10.1; aDG glyco up: -0.3; CRFR2-BP ag: 1.4; PfG6PD inh: 3.7; FAS-TE conf: 29.5

How did COc1ccccc1N=c1oc2c(OC)cccc2cc1C(=O)NCc1ccco1 do in these assays?
Cardio protect: 6.5; FAS-TE inh: 2.7; CRFR2-BP antag: 19.7; aDG glyco up: -0.2; CRFR2-BP ag: -1.2; PfG6PD inh: -3.1

Results for O=C(CN(Cc1ccc(Cl)cc1)C(=O)c1csnn1)NCc1ccccc1 ?
Cardio protect: 0.4; FAS-TE inh: 2.6; CRFR2-BP antag: 4.2; aDG glyco up: -0.1; CRFR2-BP ag: -0.6; PfG6PD inh: -0.1

Results for O=[N+]([O-])c1cc(S(=O)(=O)Nc2cccc(C(F)(F)F)c2)ccc1-n1nnc2ccccc21 ?
Cardio protect: -29.3; FAS-TE inh: 65.7*; CRFR2-BP antag: 21.9; aDG glyco up: 0.1; CRFR2-BP ag: 6.0; PfG6PD inh: -24.9; FAS-TE conf: 79.6*

What do the screens show for `O=C(NCC(c1ccco1)N1CCCCC1)c1ccc(COc2ccccc2)cc1` (stereo unspecified)?
Cardio protect: -0.7; FAS-TE inh: 7.5; CRFR2-BP antag: 1.4; aDG glyco up: 0.4; CRFR2-BP ag: -0.6; PfG6PD inh: 2.8

Results for CCOC(=O)c1c(NC(=O)c2nn(CC)cc2Br)c(C#N)nn1-c1ccccc1 ?
Cardio protect: 9.9; FAS-TE inh: 23.9; CRFR2-BP antag: 21.0; aDG glyco up: 0.4; CRFR2-BP ag: 1.0; PfG6PD inh: 4.4

Results for C#CCN(C[C@H]1[C@H](OC(=O)NCc2ccc(OC)c(OC)c2)[C@H](OC(=O)NCc2ccc(OC)c(OC)c2)C[C@H]2C(=O)N(c3ccccc3)C(=O)[C@@H]12)S(=O)(=O)c1ccc(C)cc1 ?
Cardio protect: 7.9; FAS-TE inh: 71.1*; CRFR2-BP antag: 0.4; aDG glyco up: -0.1; CRFR2-BP ag: 0.1; PfG6PD inh: 0.6; FAS-TE conf: 24.7

How did COC(=O)[C@@]1(Cc2ccc(OC)cc2)[C@H]2c3cc(C(=O)N4CCCC4)n(CCc4ccc(OC)c(Br)c4)c3C[C@H]2CN1C(=O)c1ccccc1 do in these assays?
FAS-TE inh: 73.3*; aDG glyco up: -0.2; FAS-TE conf: 14.6

Results for COc1ccccc1CNC(=S)Nc1ccc2nc(N3CCN(C)CC3)cc(C)c2c1 ?
Cardio protect: 14.8; FAS-TE inh: -5.6; CRFR2-BP antag: -11.5; aDG glyco up: 0.6; CRFR2-BP ag: 10.2; PfG6PD inh: 8.8
